Source: PubChem BioAssay (Tox21)
Records with an inconclusive call do not appear. A call without a number means that no potency is given here. The source made the active and inactive calls. Calls come from the whole dose curve; as a rule, active = well fitted inhibition curve with a large enough effect in the repeat runs; inconclusive = weak or mixed curves; inactive = flat fitted curve, though single readings scatter.

What follows are compounds tested against Voltage-gated inwardly rectifying potassium channel KCNH2 (Homo sapiens) (UniProt Q12809) (assay: Human Ether-a-go-go-Related Gene (hERG) channel small molecule antagonists: fluorescence cell-based qHTS assay (AID 1671200; note: nearly all actives have a fitted effect of over 50% in size)). Conditions: hERG-U2OS cells, FluxOR thallium flux fluorescence; series mostly up to 76.8 µM.
Chain of Voltage-gated inwardly rectifying potassium channel KCNH2 (Homo sapiens) (Q12809 whole entry, looked up): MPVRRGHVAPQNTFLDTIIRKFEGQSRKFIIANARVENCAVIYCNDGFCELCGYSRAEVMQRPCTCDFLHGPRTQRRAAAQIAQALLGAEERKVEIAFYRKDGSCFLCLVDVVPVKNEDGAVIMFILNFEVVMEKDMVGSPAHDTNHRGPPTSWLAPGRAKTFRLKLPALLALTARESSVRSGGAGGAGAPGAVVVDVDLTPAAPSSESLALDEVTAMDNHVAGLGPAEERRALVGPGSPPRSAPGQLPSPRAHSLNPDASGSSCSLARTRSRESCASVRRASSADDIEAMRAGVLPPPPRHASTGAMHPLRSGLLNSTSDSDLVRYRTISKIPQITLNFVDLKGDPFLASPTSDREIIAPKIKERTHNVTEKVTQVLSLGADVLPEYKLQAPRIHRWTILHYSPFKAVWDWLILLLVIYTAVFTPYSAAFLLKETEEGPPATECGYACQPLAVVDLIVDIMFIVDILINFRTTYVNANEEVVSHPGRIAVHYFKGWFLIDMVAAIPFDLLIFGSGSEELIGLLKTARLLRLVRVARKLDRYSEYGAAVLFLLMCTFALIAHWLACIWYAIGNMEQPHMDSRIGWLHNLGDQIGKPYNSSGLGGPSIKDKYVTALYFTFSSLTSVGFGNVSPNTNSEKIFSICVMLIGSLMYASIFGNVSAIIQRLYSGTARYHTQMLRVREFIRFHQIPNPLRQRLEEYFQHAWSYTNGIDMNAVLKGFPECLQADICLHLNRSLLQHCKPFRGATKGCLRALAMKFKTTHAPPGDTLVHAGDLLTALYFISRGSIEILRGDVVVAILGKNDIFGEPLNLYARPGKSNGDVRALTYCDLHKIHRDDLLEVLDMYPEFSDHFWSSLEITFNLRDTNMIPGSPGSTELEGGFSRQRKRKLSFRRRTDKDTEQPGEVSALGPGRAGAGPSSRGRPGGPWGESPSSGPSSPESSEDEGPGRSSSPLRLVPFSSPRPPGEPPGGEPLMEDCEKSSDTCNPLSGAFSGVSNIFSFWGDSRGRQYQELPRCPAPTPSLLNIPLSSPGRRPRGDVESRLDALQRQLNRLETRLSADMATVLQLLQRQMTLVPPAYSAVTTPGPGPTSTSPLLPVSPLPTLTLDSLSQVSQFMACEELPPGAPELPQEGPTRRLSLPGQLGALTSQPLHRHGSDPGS
Source text: National Center for Advancing Translational Sciences [NCATS]
U.S. Environmental Protection Agency [EPA]
National Institutes of Environmental Health Sciences [NIEHS]
National Toxicology Program [NTP]
U.S. Food and Drug Administration [FDA]
Mutations in the hERG channel cause Long QT (LQT) syndrome. LQT syndrome is a cardiac disorder which can cause ventricle arrhythmia and sudden death. Additionally, compounds which block the hERG channel can cause acquired LQT syndrome. Several FDA approved drugs have been removed from the market due to their hERG blocking activity. A cell-based hERG channel inhibition assay can be used to screen chemical compounds that inhibit hERG channel. This assay measures hERG channel activity using thallium ions as surrogate ions to measure potassium into the cells.
Tox21 Assay Protocol Summary:
hERG-U2OS cells were resuspended in culture medium and dispensed into 1536-well, black wall/clear-bottom plates at 1000cells/well/3uL using a Multidrop Combi dispenser (Thermo Fisher, Waltham, MA). After plates were incubated at 37 C overnight, 3 uL of Loading Buffer provided by FluxOR II Potassium Ion Channel Assay kit (Thermo, Carlsbad, CA) was added to each well. The assay plates were then incubated at room temperature in the dark for 1h. […] After the assay plates were incubated at room temperature for 10 min, 1 uL of Stimulus Buffer provided by FluxOR II Potassium Ion Channel Assay kit was added into each well and fluorescence intensity (480nm excitation/540nm emission) was continuously measured for 2 min at 1 second intervals using a Functional Drug Screening System (FDSS) 7000EX kinetic plate reader (Hamamatsu, Japan).
Potency is the fitted concentration of half-maximal effect.

Compound | Potency | activity change, negative = inhibition
CC(O)C1CCCCC1 (stereo not given) | inactive | –
CC[C@H](C)[C@H](N)C(=O)O | inactive | –
Cc1ccc2c(ccc3ccccc32)c1 | inactive | –
O=S1(=O)N=C(O)c2ccccc21 | inactive | –
Cc1occc1S | inactive | –
CC(C)c1ccccc1C(C)C | inactive | –
Cc1ccc(C(C)c2ccc(C)c(C)c2)cc1C | inactive | –
O=[N+]([O-])c1cc[n+]([O-])cc1 | inactive | –
CCN(CC)C(C)=O | inactive | –
Cc1cc(NC(=O)C(=O)O)cc(C)c1Oc1ccc(O)c2c1CCC2 | inactive | –
NC(N)=NN=C(/C=C/c1ccc([N+](=O)[O-])o1)/C=C/c1ccc([N+](=O)[O-])o1 | 2.39 µM (active) | –
CCCCCCCCC(CO)CCCCCC (stereo not given) | inactive | –
CC(=O)N(CC(=O)N(C)C)c1ccccc1 | inactive | –
C=CC(=O)OCC(C)OCC(C)OCC(C)OC(=O)C=C (stereo not given) | inactive | –
Cc1cc(O)ccc1N | inactive | –
CCOc1ccc(NC(=O)CC(C)=O)cc1 | inactive | –
CCCCCCCCCCCCC(=O)O | inactive | –
CC(C)c1cccc(C(C)C)c1NC(=O)NS(=O)(=O)c1cc(C(C)(C)O)co1 | inactive | –
CN(C)CC[C@@H](c1ccc(Br)cc1)c1ccccn1 | inactive | –
O=C1Nc2cc(Cl)ccc2Oc2ccccc21 | inactive | –

Compound | Potency | activity change, negative = inhibition
O=C1CCCCCO1 | inactive | –
CN(C)CCCNCCCN | inactive | –
CCOC(=O)CC(=O)c1cc(F)c(Cl)nc1Cl | inactive | –
FC(F)(F)C(F)(F)C(F)(F)C(F)(F)C(F)(F)C(F)(F)CCI | inactive | –
CCN(CC)CCNC(C(=O)OCCC(C)C)c1ccccc1 (stereo not given) | 9.52 µM (active) | –
O=C(O)c1cccc(N(Cc2cccnc2)c2ccc(OC(F)F)c(OC(F)F)c2)c1 | inactive | –
CC[C@H](C)[C@@H](C(=O)O)n1sc2ccccc2c1=O | inactive | –
CC(C)(C)c1ccc(S)cc1 | inactive | –
N#CCc1cccc(C(F)(F)F)c1 | inactive | –
O=C(CC(=O)c1ccccc1)c1ccccc1 | inactive | –
CC[C@@H]1C[C@H](N(Cc2cc(C(F)(F)F)cc(C(F)(F)F)c2)C(C)=O)c2cc(C(F)(F)F)ccc2N1C(=O)OC(C)C | inactive | –
NC(N)=N/N=C/c1c(Cl)cccc1Cl | inactive | –
CCCCOC(O)CC (stereo not given) | inactive | –
O=C(O)c1cn(C2CC2)c2cc(Cl)c(F)cc2c1=O | inactive | –
CC(C)CCCCCCOC(=O)c1ccc(C(=O)OCCCCCCC(C)C)c(C(=O)OCCCCCCC(C)C)c1 | inactive | –
CCCCC(CC)(CO)CO | inactive | –
O=C(C(=O)c1ccc(Br)cc1)c1ccc(Br)cc1 | – | -1.71% [at 15.8 µM] (inactive)
COCCO | inactive | –
CCCCOc1ccc(CC(=O)NO)cc1 | inactive | –
Cc1c(Cn2ccnc2)c2ccccc2n1CCC(=O)O | inactive | –
